# Mtb FBA inh = inhibitors of M. tuberculosis fructose-bisphosphate aldolase; inhibition, % at 1 µM; purified M. tuberculosis FBA, fluorescence read-out; hit rate 2.3% among 360,000; AID 588726
# Target sequence (P9WQA3 whole entry, looked up): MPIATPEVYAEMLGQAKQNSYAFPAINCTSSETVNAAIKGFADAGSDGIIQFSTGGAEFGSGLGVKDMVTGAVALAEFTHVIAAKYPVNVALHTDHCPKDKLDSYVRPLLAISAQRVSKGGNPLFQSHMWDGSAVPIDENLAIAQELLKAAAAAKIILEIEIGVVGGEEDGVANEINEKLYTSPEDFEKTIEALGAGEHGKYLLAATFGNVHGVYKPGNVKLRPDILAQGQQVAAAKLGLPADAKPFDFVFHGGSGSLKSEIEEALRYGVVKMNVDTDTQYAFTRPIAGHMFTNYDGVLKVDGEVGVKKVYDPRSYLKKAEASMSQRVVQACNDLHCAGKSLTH
# Vc quorum ag = inducers of Vibrio cholerae quorum light production without autoinducers. V. cholerae BH1578 lux reporter, luminescence, 6 h. activation, % at 18.7 µM. hit rate 0.16% among 350,000. AID 588436; in the data active = activation mostly above about 9.7%, no sharp cut-off
# SARS 3CLpro inh = SARS-CoV 3CLpro protease inhibition; P0C6X7; recombinant SARS-CoV 3CLpro, quenched FRET peptide cleavage; inhibition, % at 6 µM; hit rate 0.14% among 290,000; AID 1706; in the data active = inhibition above about 12%
# GDH-TPI counter-1 = GDH-TPI coupled enzyme inhibition counter-screen. GDH-TPI coupled enzyme counterscreen, NADH absorbance. inhibition, % at 4.8 µM. hit rate 1.2% among 360,000; in the data active = inhibition above about 30%
# PrPC surface inh = cell surface PrPC inhibition, primary TR-FRET screen | AID 720596 | inhibition, % at 13.8 µM | TR-FRET read-out | hit rate 0.43% among 370,000 | P04156; in the data active = inhibition above about 24%
# Mtb FBA inh conf = confirmation of M. tuberculosis fructose-bisphosphate aldolase inhibitors. purified M. tuberculosis FBA, fluorescence read-out. inhibition, % at 1 µM. AID 651616. hit rate 78% among 5,600. shares compounds with Mtb FBA inh
# GDH-TPI counter-2 = inhibits GDH-TPI coupling enzymes, flagging Mtb FBA hits. shares compounds with Mtb FBA inh. GDH-TPI coupled enzyme counterscreen, fluorescence. inhibition, % at 1 µM. hit rate 81% among 5,600; in the data active = inhibition above about 10%
# GDH-TPI dose = counter-screen for M. tuberculosis FBA inhibitors: GDH-TPI dose response; shares compounds with Mtb FBA inh; GDH-TPI coupled enzyme assay, fluorescence, artifact counterscreen; IC50, µM; hit rate 79% among 170; call rule not given here
# Numbers stand for hits; 0 = inactive; - = no result shown; + = active, no number. Only some compounds are listed: those with a hit (about 3.9% of all), similar ones and a draw of the others. Rule as the data show it, unless noted: active = inhibition above about 27%; inactive = the rest.
SMILES,Mtb FBA inh,Vc quorum ag,SARS 3CLpro inh,GDH-TPI counter-1,PrPC surface inh,Mtb FBA inh conf,GDH-TPI counter-2,others
Cc1ccc(/C=C(\NC(=O)c2ccccc2)C(=O)NC(Cc2ccccc2)C(=O)O)cc1 (centres undefined),0,0,0,0,0,-,-,
O=c1oc(CCCO)cc2ccc(C#Cc3cccnc3)cc12,53.2,0,-,0,0,44.8,37.1,
CCCCCC(=O)N1C[C@H](O)[C@@H](n2cc(C3CC3)nn2)C[C@@H]1c1ccc(C)cc1,0,0,-,0,0,-,-,
COc1ccc2oc(=N)c(-c3nnc4n3CCCCC4)cc2c1,32.4,0,0,0,0,0,0,GDH-TPI dose=0
CCCN(CC1CC1)C(=O)CN1C(=O)C2CCCCN2C(=O)c2ccccc21 (centres undefined),-,-,-,-,0,-,-,
Cc1cccc(NC(=O)CSc2nc(-c3ccccc3)c(C#N)c(=O)[nH]2)c1C,0,0,0,0,0,-,-,
Cc1cnc(CN(C)C(=O)C2CCC(=O)N(CCc3ccc(Cl)cc3)C2)[nH]1 (centres undefined),0,0,-,0,0,-,-,
c1csc(-c2nc3ccccc3[nH]2)c1,48,0,0,0,0,63,47,
Cc1oc(C(=O)O)cc1COc1ccc2c3c(c(=O)oc2c1)CCC3,38.1,0,0,0,0,55.3,44.1,
CCOC(=O)COc1nc(-c2ccco2)cc(-c2ccco2)c1C#N,80,0,0,0,0,0,14,
CCOC(=O)CC[C@H](NC(=O)[C@@H]1CC=C[C@@H]2CCN(Cc3ccc(Cl)cc3)C(=O)[C@@H]21)C(=O)OCC,-,-,-,-,0,-,-,
Cc1sc2nc(COC(=O)CNC(=O)c3cc(F)ccc3F)[nH]c(=O)c2c1C,-,-,-,-,0,-,-,
CC(=O)N1N=C(c2ccc3ccccc3c2)OC1(C)C,67.6,0,0,0,0,+,+,
CCOc1ccccc1-n1c(=O)c2ccccc2c2ccccc2c1=O,0,0,0,0,0,-,-,
O=C(NNc1c2ccccc2nc2ccccc12)c1ccc(Cl)cc1,0,0,0,0,0,-,-,
CCOC(=O)COc1ccc(-c2nnc(-c3ccccc3)o2)cc1,59,0,0,0,0,41,35,
O=[N+]([O-])c1ccc(NN=Cc2ccccc2O)nc1,0,0,-,0,0,-,-,
Cc1cccc(-n2c(C)cc(C=C(C#N)C#N)c2C)c1,0,0,0,0,0,-,-,
CCOC(=O)c1sc2cccc(Cl)c2c1N,0,0,0,0,0,-,-,
CCN(C[C@H]1N[C@@](C)(C(=O)OC)[C@H]2C(=O)N(C)C(=O)[C@@H]12)C(=O)COc1ccccc1,0,0,-,0,0,-,-,
CC(=O)CSc1nc(-c2ccccc2)c(-c2ccccc2)o1,50,0,0,0,0,61,44,
COc1cc(NC(=O)c2ccc(NS(=O)(=O)c3c(C)noc3C)cc2)cc(OC)c1,0,0,0,0,0,-,-,
COc1cc2[nH]c(=S)nc(NCC3CCCO3)c2cc1OC (centres undefined),75.2,0,0,0,0,83.5,60.6,
Cc1ccc(-c2nc(Nc3cccc(O)c3)c3ccccc3n2)cc1,0,0,0,0,0,-,-,
c1ccc2c(c1)-c1nc3ccccc3cc1C2N1CCCCC1 (centres undefined),0,0,-,0,0,-,-,
SMILES,Mtb FBA inh,Vc quorum ag,SARS 3CLpro inh,GDH-TPI counter-1,PrPC surface inh,Mtb FBA inh conf,GDH-TPI counter-2,others
COc1ccc(-c2nc(CC(=O)O)cs2)cc1OC,-,-,0,-,0,-,-,
CCCc1cc(=O)oc2c(C)c(OCC(=O)N3CCC(C(=O)O)(c4ccccc4)CC3)ccc12,32,0,0,0,0,103,91,
NC(N)=N/N=C/c1ccc(N(c2ccccc2)c2ccccc2)cc1,104,0,0,0,0,71,49,
OC(c1ccc(F)cc1)c1ncc(-c2cccc3ccccc23)[nH]1 (centres undefined),49,0,-,0,0,0,0,
O=C(CN1CCCC1)Nc1c2c(nc3ccccc13)N(Cc1ccccc1)CC2,30.6,0,0,0,0,46.2,34.4,
O=C(CCNc1cccc(F)c1)c1cc2ccccc2o1,28.4,0,0,0,0,0,0,
O=C(Nc1ccncc1)c1cc(S(=O)(=O)N2CCOCC2)ccc1Cl,97.0,0,-,0,0,+,+,
Clc1ccc(SCc2cn3ccccc3n2)cc1,61,0,0,0,0,+,+,
CCC1(C)Cc2c(sc3[nH]c(=O)[nH]c(=O)c23)CS1 (centres undefined),80.0,0,0,0,0,71.8,60.8,
CC(=O)c1ccccc1C(=O)N1CCCC(C(=O)c2ccc(C(F)(F)F)cc2)C1 (centres undefined),0,0,0,0,0,-,-,
COc1ccc(NC(=O)c2ccc3c(=O)n4c(nc3c2)CCCCC4)cc1,0,0,0,0,0,-,-,
Cc1ccc(OCCCC(=O)N(C)CC(=O)Nc2c(C)cccc2C)cc1,0,0,-,0,0,-,-,
Cc1nc(COC(=O)c2c(C)nn(-c3ccccc3)c2C)cs1,0,0,0,0,0,-,-,
COc1ccc2cc(/C(C)=N/NC(=O)c3cc(-c4cccnc4)nc4ccccc34)ccc2c1,34,0,0,0,0,105,89,
Nc1cc2c3ccccc3ccc2c2ccccc12,62,0,-,0,0,+,+,
O=C(CN1C(=O)CCC1=O)Nc1nc(-c2nc3ccccc3s2)cs1,33.5,0,0,0,0,0,0,
COc1ccc(NC(=S)Nc2cccc(Cl)c2)cc1OC,0,0,0,0,0,-,-,
CN(CC1COc2ccccc2O1)C(=O)c1ccc(Cl)c(S(=O)(=O)N2CCCCCC2)c1 (centres undefined),0,0,-,0,0,-,-,
O=S(=O)(Nc1ccc(-c2nc3ccccc3o2)cc1)c1ccccc1,86.6,0,0,42.7,0,130.5,110.0,
CC(=O)Nc1ccc(S(=O)(=O)Nc2cccc(-c3nc4ccccc4o3)c2)cc1,55.2,-,0,0,0,57.7,53.0,
Cc1c(Cc2ccccc2)c(=O)oc2c(C)c(OCC(=O)N[C@@H](Cc3ccccc3)C(=O)O)ccc12,53,0,0,0,0,+,+,
Cc1oc(S(=O)(=O)N2CCCCC2)cc1NC(=O)Nc1ccc(Cl)cc1,0,0,0,0,0,-,-,
CCOC(=O)/C(=C/c1ccccc1)NC(=O)c1ccco1,0,0,0,0,0,-,-,
CCOc1ccc(-c2nc(CCl)cs2)cc1OC,46,0,0,0,0,41,19,
Cc1ccc(S(=O)(=O)N2CCN(C(=O)c3ccc(-n4cncn4)c([N+](=O)[O-])c3)CC2)c(C)c1,0,0,-,0,0,-,-,
Cc1cc(N2CC(C)OC(C)C2)n2cc(-c3ccccc3)nc2n1 (centres undefined),63,0,0,0,0,+,+,
